Assay results taken from PubChem BioAssay AID1778 (Sanford-Burnham Center for Chemical Genomics, 2009).
Out of some 290,000 compounds screened, about 260 (0.09%) were called active. Cut-off read from the data, not from the text of the source: active = inhibition above about 50%; inactive = the rest. Only a selection was taken, and actives are over-represented in it overall. Measured potencies and affinities stand elsewhere.

What follows are compounds tested against Kappa-type opioid receptor (Homo sapiens) (UniProt P41145) (assay: KOR antagonists, beta-arrestin recruitment, cell-based, luminescence, uHTS (AID 1778)). Settings: antagonist mode, active compounds read high; at 10 µM unless noted.
Kappa-type opioid receptor (Homo sapiens), sequence (P41145 whole entry, looked up): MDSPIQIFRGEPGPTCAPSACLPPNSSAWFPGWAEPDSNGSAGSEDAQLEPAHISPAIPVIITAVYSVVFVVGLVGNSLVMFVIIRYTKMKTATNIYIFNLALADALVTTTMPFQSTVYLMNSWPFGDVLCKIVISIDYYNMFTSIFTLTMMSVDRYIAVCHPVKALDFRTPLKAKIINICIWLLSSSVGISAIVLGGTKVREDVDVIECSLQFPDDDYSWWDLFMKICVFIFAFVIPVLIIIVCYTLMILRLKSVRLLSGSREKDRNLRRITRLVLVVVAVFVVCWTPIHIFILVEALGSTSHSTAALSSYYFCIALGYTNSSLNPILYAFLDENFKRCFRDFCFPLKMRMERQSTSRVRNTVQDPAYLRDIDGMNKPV

| Compound | inhibition |
| --- | --- |
| Cc1ccc(-c2nc(N/N=C/c3ccncc3)c3ccccc3n2)cc1 | 2.4% (inactive) |
| O=C(O)c1ccc(-c2ccccc2)[nH]c1=O | 5.6% (inactive) |
| CC(C)[C@H](NC(=O)[C@@H]1Cc2ccccc2CN1)C(=O)Nc1ccc2c(c1)OCCO2 | -1.1% (inactive) |
| N=C1SCC(=O)N1c1ccccc1Cl | 16.3% (inactive) |
| Cc1nnc(Sc2cc(NCCO)c([N+](=O)[O-])c3nonc23)s1 | 17.1% (inactive) |
| O=C(C1=C[C@H](c2ccccc2)C[C@H](OCc2ccc(CO)cc2)O1)N1CCN(Cc2ccc3c(c2)OCO3)CC1 | -13% (inactive) |
| Cc1ccc(NC(=S)NCCCN2CCOCC2)cc1 | 6.6% (inactive) |
| CC1(C)Cc2c(sc3c4nnnn4c4nnnn4c23)CO1 | 56.4% (active) |
| COc1ccc(C)cc1N(C(=O)c1ccco1)C(C(=O)NC1CCCC1)c1ccc(N2CCOCC2)cc1 (configuration not stated) | 5.8% (inactive) |
| O=C(Nc1ccnc(-c2cccnc2)n1)c1ccc(Cl)cc1 | -18.4% (inactive) |
| CC(C)CNS(=O)(=O)c1ccc(CCC(=O)N2CCC(C(N)=O)CC2)cc1 | -7.7% (inactive) |
| Cc1cccc(CC2CC(=O)N(c3ccccc3)C2=O)c1 (configuration not stated) | -23.5% (inactive) |
| CS(=O)(=O)NCCCCCCNS(C)(=O)=O | -28.3% (inactive) |
| CC1(C)CC(=O)C(/C=N/c2ccccn2)=C(O)C1 | 40.5% (inactive) |
| Cn1ccnc1Sc1cc(NCCCO)c([N+](=O)[O-])c2nonc12 | 41.5% (inactive) |
| O=C(/C=C/c1cccnc1)/C=C/c1cccnc1 | 57.9% (active) |
| CC(NCCC(c1ccccc1)c1ccccc1)c1ccccc1 (configuration not stated) | -18.9% (inactive) |
| CN(C)CC(CCCCC(CN(C)C)C(=O)c1ccccc1)C(=O)c1ccccc1 (configuration not stated) | 12.5% (inactive) |
| Cc1cccnc1Nc1nc(-c2ccc(O)cc2)cs1 | 17.8% (inactive) |

| Compound | inhibition |
| --- | --- |
| Cc1ccc(-c2cc(C(=O)Nc3cc(C)ccc3C)[nH]n2)c(O)c1 | 9.1% (inactive) |
| COc1ccc(/C=C/C(=O)OCC(=O)N2CC(=O)Nc3ccccc32)cc1S(=O)(=O)N1CCOCC1 | -27.5% (inactive) |
| N#Cc1ccc(CN2CCN(C(=O)c3ccccc3)CC2)c(Cl)c1 | -1.5% (inactive) |
| O=C(Nc1nc2c(F)cc(F)cc2s1)c1ccco1 | -20.5% [at 20 µM] (inactive) |
| CC(C)(C)c1ccc(OCc2cnc(Cl)s2)cc1 | -46.2% [at 20 µM] (inactive) |
| C/C(=N\NC(=O)Cc1ccc(Cl)cc1)c1ccccc1O | -29.7% [at 20 µM] (inactive) |
| CN(C)S(=O)(=O)c1cccc(N=c2scc(-c3ccc4c(c3)NC(=O)CO4)n2CC2CCCO2)c1 (configuration not stated) | -17.4% (inactive) |
| COc1ccccc1CCNC(=O)C(=O)NCC1OCCN1S(=O)(=O)c1cc(F)ccc1F (configuration not stated) | -43.3% [at 20 µM] (inactive) |
| O=C1CCC([N+](=O)[O-])C(c2ccc(Cl)cc2)N1 (configuration not stated) | -23.8% (inactive) |
| Cc1ccc(O)c(CO)n1 | 0.6% (inactive) |
| COc1ccc(CCN2C(=O)C(Oc3ccccc3C)C2c2ccc3c(c2)OCO3)cc1 (configuration not stated) | -11% (inactive) |
| CCOC(=O)N1CCC(N2CCN(c3cc(C)ccc3C)CC2)CC1 | 11.6% (inactive) |
| O=C1c2ccccc2C(=O)N1c1ncc(Cc2ccc(Cl)cc2)s1 | -50.6% (inactive) |
| Cc1cc(OCC(=O)Nc2ccc(S(=O)(=O)N3CCN(C)CC3)cc2)ccc1Cl | -13.3% (inactive) |
| O=C(Sc1cccc2cccnc12)c1ccc(F)cc1 | 73.6% (active) |
| FC(F)(F)c1cnc(N2CCCN(C(=S)Nc3ccccc3)CC2)c(Cl)c1 | -20.9% (inactive) |
| Cn1c(CCNC(=O)c2ccccc2)nc2cc(NC(=O)C3CCCCC3)ccc21 | 1.3% (inactive) |
| CC(NC(=O)CN1CCCC1)C12CC3CC(CC(C3)C1)C2 (configuration not stated) | -12% (inactive) |
| C=CCNCC(=O)Nc1ccccc1SCC(=O)Nc1ccsc1C(=O)OC | -29% [at 20 µM] (inactive) |

| Compound | inhibition |
| --- | --- |
| COc1cccc(CN2CCN(C(=O)c3oc4c(F)cccc4c3C)CC2=O)c1 | -26.9% [at 20 µM] (inactive) |
| O=C(Oc1ccc(Cl)c2cccnc12)c1cccc([N+](=O)[O-])c1 | -2.7% (inactive) |
| Cc1ccc(N2CCCn3c2nc2c3c(=O)n(CCN3CCOCC3)c(=O)n2C)cc1 | -16.1% (inactive) |
| CCOC(=O)N1CCN(c2cc(NCCC(=O)O)c3c4c(onc24)-c2ccccc2C3=O)CC1 | -32.6% (inactive) |
| CC/C(C)=N/Oc1nc(C)cc(C)n1 | -35.7% (inactive) |
| CN(NC(=O)COc1ccccc1)c1ccccc1 | 5.9% (inactive) |
| COc1ccc(-c2nc(C)sc2CC(=O)O)cc1 | -5.7% (inactive) |
| CCOCCCNC(=O)C(c1ccc(C)cc1)N(Cc1ccc2c(c1)OCO2)C(=O)CNC(C)=O (configuration not stated) | -0.2% (inactive) |
| COc1ccc(C(=O)/C=C/C(=O)N(Cc2ccc3c(c2)OCO3)C(C(=O)NC2CCCCC2)c2ccncc2)c(O)c1 (configuration not stated) | 15.5% (inactive) |
| Cc1c(NC(=S)Nc2ccccc2C(F)(F)F)cccc1[N+](=O)[O-] | 5.9% (inactive) |
| CCOC(=O)C1(Cc2ccccc2)CCN(Cc2cc(OC)c3c(c2)OCO3)CC1 | -13.9% [at 20 µM] (inactive) |
| C=C1C(=O)O[C@@H]2C[C@@H](C)[C@@H]3C=CC(=O)[C@@]3(C)[C@@H](OC(C)=O)[C@H]12 | 26.1% (inactive) |
| CN(c1ccccc1)S(=O)(=O)c1ccc(NC(=O)c2nc(S(C)(=O)=O)ncc2Cl)cc1 | 35.2% (inactive) |
| COc1ccc(-c2c(C)[nH]n3c(=O)c(Cc4ccccc4)c(C)nc23)cc1 | -5.1% (inactive) |
| N#Cc1ccc(NC(=O)CSc2cn[nH]n2)cc1 | -56.1% (inactive) |
| CC(CN1CCN(C)CC1)OC(=O)c1ccccc1 (configuration not stated) | -12.4% (inactive) |
| Oc1[nH]c2ccccc2c1N=NC(=S)NCC1CCCO1 (configuration not stated) | -22% (inactive) |
| CC(C)(C)C(=O)/C(C#N)=C/c1cccs1 | 1.1% (inactive) |
| O=C1/C(=C/c2cccnc2)SC(=S)N1c1ccc(O)cc1 | 30.3% (inactive) |
